Potency and activity (max response) data for 19 molecules are collected here from PubChem BioAssay (NCATS).

Where “and” joins values, the source holds several entries; their conditions need not be identical. Equal values may be shown once. Records with an inconclusive call do not appear. More than one record can exist for a structure, and the calls need not agree. Calls of active or inactive are those of the source. Calls follow the shape of the dose curve; as a rule, active = well fitted curve in the direction sought with a large enough effect; inconclusive = small, poorly fitted or top-dose-only effect, or another doubt; inactive = no such curve, though single readings can be large; an effect the other way counts as inactive or inconclusive.

The nature of experiment [1]: Viability qHTS for spleen associated tyrosine kinase inhibitor (SYKi) naive MV4-11 cells (AID 1963823). Also: nearly all actives have a fitted effect of over 40% in size. The gist of the method:
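SYKi-naive MV4-11 AML cells, 500 per well, were exposed to library compounds for 72 hr at 37 C, 5% CO2. Viability was then read by CellTiter-Glo luminescence after 10 min at room temperature.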

Experiment [2] in a line: Viability qHTS for spleen associated tyrosine kinase inhibitor (SYKi) drug resistant MV4-11 cells (AID 1963824). Also: nearly all actives have a fitted effect of over 35% in size. The essentials:
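SYK-inhibitor-resistant MV4-11 AML cells were seeded at 500 per well onto compound and cultured 72 hours (37 °C, 5% CO2). CellTiter-Glo was then added, and after 10 min at room temperature, luminescence gave viability.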
On the technique in general: Quantitative high-throughput screening tests each substance at several concentrations.

Experiment [3] can be described thus: Quantitative highthroughput screen to assess conditional lethalithy of NOMO1 cells grown in RPMI1640 with untreated serum (RPMI+s) (AID 1963876). Also: nearly all actives have a fitted effect of over 35% in size.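 As to Viability: 100% = DMSO wells and 0% = empty wells without cells.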 The essentials: (§1)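 Each medium arm—HPLM with 10% dialyzed FBS, or RPMI1640 with 5 mM glucose and 10% untreated or dialyzed FBS—was screened against an 11-point, 3-fold compound titration for 48 h at 37 °C, with CellTiter-Glo luminescence as endpoint.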

Experiment [4] in a line: Quantitative highthroughput screen to assess conditional lethalithy of NOMO1 cells grown in RPMI1640 with dialyzed fetal bovine serum (RPMI+ds) (AID 1963877). Also: nearly all actives have a fitted effect of over 30% in size.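 As to Viability: series mostly up to about 46 µM; 100% = DMSO control wells and 0% = empty wells.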 The gist of the method: as §1
Experiment [5] in a line: Quantitative highthroughput screen to assess conditional lethalithy of NOMO1 cells grown in Human Plasma-Like Medium with dialyzed fetal bovine serum (HPLM+ds) (AID 1963878). Also: nearly all actives have a fitted effect of over 35% in size.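 As to Viability: 100% = DMSO wells and 0% = empty wells on each plate.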 The essentials:
as §1

A short description of experiment [6]: Quantitative highthroughput screen to assess conditional lethalithy of P12 Ichikawa cells grown in Human Plasma-Like Medium with dialyzed fetal bovine serum (HPLM+ds) (AID 1963879). Also: nearly all actives have a fitted effect of over 35% in size. As to Viability: series mostly up to about 46 µM. As to conditions: Potency: viability. The gist of the method:
as §1

The nature of experiment [7]: Quantitative highthroughput screen to assess conditional lethalithy of P12 Ichikawa cells grown in RPMI1640 with dialyzed fetal bovine serum (RPMI+ds) (AID 1963880). Also: nearly all actives have a fitted effect of over 35% in size.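 As to Viability: 100% = DMSO wells and 0% = empty wells on each plate.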 The following applies: Potency: P12-Ichikawa viability. The essentials:
as §1

Experiment [8] is described as follows: Quantitative highthroughput screen to assess conditional lethalithy of P12 Ichikawa cells grown in RPMI1640 with untreated serum (RPMI+s) (AID 1963881). Also: nearly all actives have a fitted effect of over 35% in size.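 As to Viability: series mostly up to about 46 µM; 100% = DMSO wells and 0% = empty wells without cells.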 As to conditions: Potency: viability. The gist of the method:
as §1

Experiment [9] is described as follows: Quantitative highthroughput screen to assess conditional lethalithy of SEM cells grown in Human Plasma-Like Medium with dialyzed fetal bovine serum (HPLM+ds) (AID 1963882). Also: nearly all actives have a fitted effect of over 35% in size. As to Viability: series mostly up to about 46 µM. The essentials:
as §1

A short description of experiment [10]: Quantitative highthroughput screen to assess conditional lethalithy of SEM cells grown in RPMI1640 with unreated serum (RPMI+s) (AID 1963883). Also: nearly all actives have a fitted effect of over 35% in size.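 As to Viability: 100% = DMSO wells and 0% = empty wells without cells.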 The gist of the method:
as §1

The nature of experiment [11]: Quantitative highthroughput screen to assess conditional lethalithy of SEM cells grown in RPMI1640 with dialyzed fetal bovine serum (RPMI+ds) (AID 1963884). Also: nearly all actives have a fitted effect of over 35% in size.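 As to Viability: series mostly up to about 46 µM; 100% = DMSO control wells and 0% = empty wells without cells.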 The essentials:
as §1

A short description of experiment [12]: Cellular viability qHTS for adrenocortical cancer (ACC) cell line SW-13 (AID 1963989). Also: nearly all actives have a fitted effect of over 65% in size.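 As to activity (max response): cells grown in serum-free medium with ITS supplement; % is scaled to controls: 0 for no effect and ±100 for the full control effect.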 As to conditions: SW-13 ACC cells viability, CellTiter-Glo, 48 h; activity (max response): stronger effect = lower value. The gist of the method: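 Viability was read as CellTiter-Glo luminescence after 48 h compound treatment (up to 46 uM final) of SW-13 cells grown serum-free; titration curves were fit with a four-parameter logistic model to give IC50 and efficacy.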

A short description of experiment [13]: Cellular viability qHTS for adrenocortical cancer (ACC) cell line NCI-H295R (AID 1963990). Also: nearly all actives have a fitted effect of over 60% in size. The gist of the method:
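CellTiter-Glo ATP luminescence, read 48 h after compound addition, measured viability of NCI-H295R adrenocortical cells grown serum-free with ITS. Final concentrations spanned up to 46 uM. Data normalized to DMSO and doxorubicin, fitted for IC50 and maximal response.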
Potency is read from the fitted curve at half-maximal effect.

For `N#CCC(C1CCCC1)n1cc(-c2ncnc3[nH]ccc23)cn1` (centres undefined), the Potency in [1] and in [2] was 10.3 µM (active) each time.

On to `COCCNCCCn1c(C(=O)CF)c(-c2ccc(C)cc2)c2c(N)ncnc21`, for which the Potency in experiment [1] is 4.17 µM (active); in experiment [2], 6.61 µM (active); in experiment [9] it was 11800 nM (active); in experiment [10], 166 nM (active); in experiment [11] it was 743 nM (active). Further, the Potency entry in [3], in experiment [4], in experiment [5], in experiment [6], in [7] and in experiment [8] was “inactive” throughout. In addition, the activity (max response) in experiment [12] was 7.79% (inactive).

On to `C=CC(=O)Nc1ccc2ncnc(Nc3ccc(OCc4cccc(F)c4)c(Cl)c3)c2c1`, for which the Potency is 5.8 µM (active) and 5.9 µM (active) in experiment [1]; 2.31 µM (active) and 4.68 µM (active) in experiment [2]; 2640 nM (active) in [3]; 3320 nM (active) in [4]; 2350 nM (active) in [5]; 7430 nM (active) in experiment [6]. In addition, the Potency is 7430 nM (active) in [7]; 7430 nM (active) in [8]; 7430 nM (active) in [9]; 7430 nM (active) in experiment [10]; 8330 nM (active) in experiment [11]; 631 nM (active) in experiment [12].

Regarding `COc1ccc(C(=O)N(CCC(C)C)Cc2nc(C)c(C)n2Cc2ccccc2C)c(OC)c1`, the Potency in experiment [1] and in [2] was 20.6 µM (active) throughout.

As to `C[C@](N)(Cc1ccc(O)c(O)c1)C(=O)O`, the Potency result in experiment [1], in experiment [3], in [4], in experiment [5], in experiment [6] and in experiment [7] was “inactive” each time. Further, the Potency result in experiment [8] and in experiment [13] was “inactive” throughout. Besides, the Potency entry in [2] was “inactive and 16.6 µM (active)”; in experiment [9], 26400 nM (active); in experiment [10], 23500 nM (active); in [11], 23500 nM (active). In [12], the activity (max response) is 12% (inactive) and -6.33% (inactive).

For `CCC(=O)N1CCN(c2ccc(-n3c(=O)ccc4cnc5ccc(-c6cnc7ccccc7c6)cc5c43)cc2C(F)(F)F)CC1`, the Potency in experiment [1] is 42.2 nM (active) and 36.2 nM (active); in experiment [2], 59.6 nM (active) and 102 nM (active); in experiment [3], 132 nM (active).

On to `COC(=O)C1=CO[C@@H](O[C@@H]2O[C@H](CO[C@@H]3O[C@H](COC(=O)/C=C/c4cc(OC)c(O)c(OC)c4)[C@@H](O)[C@H](O)[C@H]3O)[C@@H](O)[C@H](O)[C@H]2O)[C@@H]2C(CO)=CC[C@H]12`, for which the Potency result in [1] and in experiment [2] was “inactive” each time.

As for `Cc1occc(=O)c1O[C@@H]1O[C@H](COC(=O)CC(C)(O)CC(=O)O)[C@@H](O)[C@H](O)[C@H]1O` (some centres undefined), the Potency result in experiment [1] and in [2] was “inactive” in each case.

In the case of `C=CC(C)(C)C12Nc3c(ccc4c3OC(C)(C)C=C4)C1(O)CC1C(=O)N3CCCC3C(=O)N12` (centres undefined), the Potency entry in experiment [1] was “inactive”. In addition, the Potency in experiment [2] was 4.47 µM (active).

Turning to `Cc1ccc(-c2ncn(-c3ccc(Nc4nccc(-c5cccc(N6CCOCC6)c5)n4)cc3)n2)cn1`, the Potency is 2.35 µM (active) in experiment [1]; 2.35 µM (active) in experiment [2]; 372 nM (active) in experiment [3]; 372 nM (active) in experiment [4]; 296 nM (active) in experiment [5]; 296 nM (active) in experiment [6]. In addition, the Potency in [7] is 372 nM (active); in experiment [8] it was 296 nM (active); in experiment [9], 235 nM (active); in [10], 118 nM (active); in experiment [11], 148 nM (active).

Turning to `CCCCCCCCCCCCCCCCCCCCCCO`, the Potency entry in experiment [1], in [2], in experiment [3], in [4], in [5] and in [6] was “inactive” each time. For the same molecule, the Potency result in experiment [7], in experiment [8], in experiment [9], in [10], in experiment [11] and in [13] was “inactive” each time. The activity (max response) in [12] was -13.9% (inactive).

Turning to `COc1ccc2c(c1)c(CC(=O)O)c(C)n2C(=O)c1ccc(Cl)cc1`, the Potency entry in [1], in experiment [2], in [3], in experiment [4], in experiment [5] and in [6] was “inactive” in each case. Further, the Potency entry in [7], in experiment [8], in experiment [9], in experiment [10], in [11] and in experiment [13] was “inactive” each time. Moreover, the activity (max response) in experiment [12] was -9.65% (inactive) and -2.21% (inactive).

With `CC(=O)CC(=O)Nc1ccc(Cl)c(C(F)(F)F)c1`, the figures for the Potency in [1] and in experiment [2] were 9.2 µM (active) and 14.6 µM (active), respectively.

On to `O=C(/C=C\n1cnc(-c2cc(C(F)(F)F)cc(C(F)(F)F)c2)n1)NNc1cnccn1`, for which the Potency in [1] was 0.833 µM (active); in experiment [2], 1.18 µM (active); in experiment [3], 1050 nM (active); in [4] it was 933 nM (active); in experiment [5] it was 831 nM (active); in experiment [6] it was 588 nM (active). Besides, the Potency in experiment [7] is 588 nM (active); in [8], 524 nM (active); in experiment [9], 741 nM (active); in experiment [10] it was 588 nM (active); in experiment [11], 741 nM (active); in [12], 12600 nM (active). In addition, the Potency in experiment [13] was 2240 nM (active).

In the case of `Cc1nc(CNc2ncnc3ccc(-c4ccc5c(c4)OCO5)cc23)cs1`, the Potency in experiment [1] is 14.6 µM (active); in [2] it was 23.1 µM (active).

For `COC(=O)C1C2CC3c4[nH]c5cc(OC)ccc5c4CCN3CC2CC(OC(=O)c2cc(OC)c(OC)c(OC)c2)C1OC` (centres undefined), the Potency in [1] is 16.6 µM (active); in [2] it was 11.8 µM (active). Also, the Potency entry in [3], in experiment [4], in experiment [5], in experiment [6], in experiment [7] and in experiment [8] was “inactive” each time. Moreover, the Potency result in experiment [9], in [10] and in [11] was “inactive” throughout. Also, the activity (max response) in experiment [12] is -10.6% (inactive).

For the molecule `CC(=O)Oc1ccccc1C(=O)O`, the Potency entry in experiment [1], in experiment [2], in experiment [3], in experiment [4], in experiment [5] and in experiment [6] was “inactive” throughout. For the same molecule, the Potency entry in experiment [7], in experiment [8], in [9], in [10] and in experiment [11] was “inactive” each time. In addition, the activity (max response) in experiment [12] is 9.69% (inactive) and -6.24% (inactive).

Take `CC(C)(C)C(=O)Oc1ccc(S(=O)(=O)Nc2ccccc2C(=O)NCC(=O)O)cc1`: the Potency result in experiment [1], in experiment [2], in [3], in experiment [4], in experiment [5] and in experiment [6] was “inactive” throughout. For the same molecule, the Potency result in [7], in experiment [8], in experiment [9], in experiment [10], in [11] and in experiment [13] was “inactive” each time. The activity (max response) in experiment [12] is 1.32% (inactive) and -4.44% (inactive).

`CCOC(=O)C1=C(O)C(=O)N(Cc2ccccc2)C1`: the Potency result in experiment [1], in [2], in [3], in experiment [4], in experiment [5] and in experiment [6] was “inactive” each time. Besides, the Potency entry in experiment [7], in experiment [8], in experiment [9], in experiment [10], in experiment [11] and in experiment [13] was “inactive” in each case. In addition, the activity (max response) in experiment [12] was 4.18% (inactive).
